# Measured values published in PubChem BioAssay (NCI).
# Compounds without any hit were thinned out: in the full panel of roughly 83,000, 20% have a hit.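 For each line, cells grew in 96-well plates with the test compound present at a single concentration for 48 hours.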 Active and inactive are the calls of the source. How the source made its calls: active means growth percent below 10; inactive means the rest.
# Tested on: UACC-257 melanoma
# Assay: NCI-60 one-dose screen, 48 h (100 = growth as untreated, 0 = no growth, -100 = all killed)
# Details: 10 µM unless noted
row,Structure (SMILES),growth
1,CC1(C)N=C(N)N=C(N)N1c1ccc(OCCCNC(=O)Nc2ccc(S(=O)(=O)F)cc2)c(Cl)c1,26.4% (inactive)
2,O=C(CN1CCN(C(=O)c2ccco2)CC1)Nc1ccc(Cl)cc1C(=O)c1ccccc1Cl,86.2% (inactive)
3,Cc1cc(N(CCCl)CCCl)ccc1C=Nc1ccccc1-c1ccccc1,55.3% (inactive)
4,Cn1cc(-c2csc(-c3cn(CCN4CCOCC4)c4ccccc34)n2)c2cccnc21,90.7% (inactive)
5,CCOC(=O)[C@@H](C)C[C@H](Cc1ccccc1)NC(=O)c1csc([C@@H](C[C@H](C(C)C)N(C)C(=O)[C@H](CC)NC(=O)[C@H]2CCCCN2C)OC(C)=O)n1,39.1% (inactive)
6,ClC1=C(Cl)C(Cl)(C2(Cl)C(Cl)=C(Cl)C(Cl)=C2Cl)C(Cl)=C1Cl,-60.4% (active)
7,O=C([O][Hg][CH2]C1OCCOC1[CH2][Hg][O]C(=O)c1ccccc1)c1ccccc1 (stereo not drawn),-96.4% (active)
8,COc1ccc([As]=[As]c2ccc(OC)c(NCS(=O)(=O)O)c2)cc1NCS(=O)(=O)O (stereo not drawn),27.6% (inactive)
9,[Cl][Hg][n]1c(-c2ccco2)nc2ccccc21,103% (inactive)
10,CCC[CH2][Sn]([CH2]CCC)([CH2]CCC)[O]c1ccc(Cl)cc1Cl,-88.8% (active)
11,NC(CCl)CCl,102% (inactive)
12,CN1CCC(c2c[nH]c3ccccc23)C1 (stereo not drawn),55.5% (inactive)
13,CCCCCCCCCCCCCCCCCC1OC[C@@H](COC(=O)O[C@@H](C(=O)O[C@H]2C[C@@]3(O)[C@@H](OC(=O)c4ccccc4)[C@@H]4[C@]5(OC(C)=O)CO[C@@H]5C[C@H](O)[C@@]4(C)C(=O)[C@H](OC(C)=O)C(=C2C)C3(C)C)[C@@H](NC(=O)c2ccccc2)c2ccccc2)O1 (stereo partly drawn),69.8% (inactive)
14,CC1=C([Te]c2ccc(O)cc2)C(=O)c2ccccc2C1=O,11.7% (inactive)
15,O=C1NC(=O)C(=Cc2cn(CCCCCCn3c4ccccc4c(=O)c4ccccc43)c3ccccc23)C(=O)N1,104% (inactive)
16,CC(C)OC(=O)[C@H](C)NP(=O)(Oc1ccccc1)C1CCCN(O)C1=O (stereo partly drawn),93.8% (inactive)
17,CCCCCCC(=O)NC1=C(N2CC2)C(=O)C(NC(=O)CCCCCC)=C(N2CC2)C1=O,34.2% (inactive)
18,COc1ccc(/C=C\c2cc(OC)c(OC)c(OC)c2)cc1NS(=O)(=O)c1ccc(Cl)cc1,69% (inactive)
19,CC[C@H](C)[C@H](NC(=O)[C@H]1CCCCN1C)C(=O)N(C)[C@H](CC(=O)c1nc(C(=O)N[C@@H](Cc2ccccc2)C[C@H](C)C(=O)O)cs1)C(C)C,74% (inactive)
20,C[C@]12C[C@@H](CO)[C@H](O)C[C@@H]1CC[C@@H]1[C@@H]2CC[C@]2(C)[C@@H](O)CC[C@@H]12,90.4% (inactive)
21,[Cl][Hg][c]1cc[c]([Hg][Cl])o1,65.5% (inactive)
22,NC(=S)c1cn(C2OC(CO)C(O)C2O)c2ncnc(N)c12 (stereo not drawn),-1.27% (active)
23,COC(=O)CC[C@H](Cc1ccccc1)NC(=O)c1csc([C@@H](C[C@H](C(C)C)N(C)C(=O)[C@@H](NC(=O)[C@H]2CCCCN2C)C(C)C)OC(C)=O)n1,66.6% (inactive)
